Results from PubChem BioAssay.
Active and inactive are the calls of the source.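 The calls were made as follows, unless noted: active = inhibition at or above 50% at 10 µM; inactive = inhibition below 50%.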

Assays:
[1] = inhibitors of TNFa-induced NFkB p65 translocation, primary screen, imaging, HUVEC, MLSMR starter and 10KST1 sets (AID 438;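 active = inhibition above 20% together with a positive visual image hit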;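 also: compound added about 3h40 before a 20 min TNFalpha stimulation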;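 as to inhibition: signal is the nuclear over cytoplasmic p65 intensity ratio per well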); settings: HUVEC TNFa-induced p65 nuclear translocation; cell count: measured here: nuclei count (cytotoxicity indicator), at 2.08 µM; inhibition: at 2 µM, stronger effect = higher value, 0% TNFa-plus-vehicle, 100% no-TNFa wells
[2] = inhibitors of mutant huntingtin aggregation, primary screen, imaging, exon1htt(103Q)mCFP cells, high-content imaging (AID 483;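 active = visual image review flags a hit and inhibition of aggregation exceeds 20%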;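 also: compound exposure lasted 3 days before fixation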;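 as to nuclei count: percent of the per-plate median nuclei count of sample wells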); settings: exon1htt(103Q)mCFP cell line, aggregate imaging, at 2 µM; inhibition of aggregation: stronger effect = higher value; nuclei count: measured here: cell count, toxicity
[3] = inhibitors of E-selectin induction by TNFa, primary screen, imaging, HUVEC, immunofluorescence, MLSMR starter and 10KST1 sets (AID 487;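 active = visually confirmed hit in the image check and inhibition above 20%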;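 as to inhibition: signal is fraction of cell area covered by stained E-selectin grains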;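 as to nuclei count: 100% = median nuclei count of all wells on the same plate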); settings: HUVEC TNFalpha-induced E-selectin immunofluorescence imaging, at 2 µM; inhibition: stronger effect = higher value; nuclei count: measured here: cell number, toxicity
[4] = target: Voltage-gated potassium channel subunit beta-2 (Rattus norvegicus) (UniProt P62483); assay: KvBeta enzyme negative modulators, primary screen, biochemical, NADPH fluorescence (AID 622;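 active = fluorescence slope higher than the sample average by over 3 SD, cut at about -0.22 in these data, passing the limit was not always enough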;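 also: slope of raw intensity against log time taken from 70 to 1610 s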); settings: recombinant KvBeta, 4-cyanobenzaldehyde reduction, at 10 µM, stronger effect = higher value
Chain of Voltage-gated potassium channel subunit beta-2 (Rattus norvegicus) (P62483 whole entry, looked up): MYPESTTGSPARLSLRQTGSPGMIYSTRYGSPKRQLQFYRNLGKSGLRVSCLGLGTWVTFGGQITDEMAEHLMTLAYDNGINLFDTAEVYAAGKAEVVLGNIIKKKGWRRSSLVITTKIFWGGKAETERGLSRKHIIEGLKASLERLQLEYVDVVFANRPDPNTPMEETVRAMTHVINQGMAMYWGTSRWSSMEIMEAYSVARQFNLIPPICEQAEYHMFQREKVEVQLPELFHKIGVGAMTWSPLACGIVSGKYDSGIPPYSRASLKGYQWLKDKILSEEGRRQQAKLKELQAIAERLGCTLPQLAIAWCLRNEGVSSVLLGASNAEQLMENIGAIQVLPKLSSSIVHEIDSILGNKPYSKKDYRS

[5] = target: Voltage-gated potassium channel subunit beta-2 (Rattus norvegicus) (UniProt P62483); assay: KvBeta positive modulators, primary screen, biochemical, NADPH fluorescence (AID 623;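 active = NADPH fluorescence slope more negative than the mean of all samples by about 3 SD, 99.7% confidence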;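 also: fluorescence intensity change per second fitted from 20 to 320 s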); settings: Recombinant KvBeta, NADPH fluorescence decrease slope, 10 min; at 10 µM; stronger effect = lower value
[6] = target: Alpha-2C adrenergic receptor (Homo sapiens) (UniProt P18825); assay: modulators of alpha2C/GIRK thallium flux, primary screen, cell-based, HEK293 alpha2C/GIRK1/2 (AID 624;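 active = fluorescence slope after compound addition differing from the mean of all screened samples at 99.7% confidence, in either direction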;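 also: slope of fluorescence ratio to pre-addition baseline per second over 15 to 24 s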); settings: thallium flux BTC fluorescence, at 10 µM, actives lie on both sides
Chain of Alpha-2C adrenergic receptor (Homo sapiens) (P18825 whole entry, looked up): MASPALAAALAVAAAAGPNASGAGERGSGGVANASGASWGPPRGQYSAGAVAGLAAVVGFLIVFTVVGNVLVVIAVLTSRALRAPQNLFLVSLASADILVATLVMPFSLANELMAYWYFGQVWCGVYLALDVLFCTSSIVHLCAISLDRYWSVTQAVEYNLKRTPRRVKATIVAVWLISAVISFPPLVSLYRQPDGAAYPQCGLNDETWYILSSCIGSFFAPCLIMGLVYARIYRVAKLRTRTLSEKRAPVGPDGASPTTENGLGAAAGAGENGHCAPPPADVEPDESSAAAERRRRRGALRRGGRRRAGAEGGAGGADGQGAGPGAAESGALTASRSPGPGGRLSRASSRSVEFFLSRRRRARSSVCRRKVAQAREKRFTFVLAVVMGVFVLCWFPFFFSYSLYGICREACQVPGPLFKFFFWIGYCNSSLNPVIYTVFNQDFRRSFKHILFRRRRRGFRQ

[7] = inhibitors of Sendai virus-induced IRF3 signaling, primary screen, TLR/RLR signaling modifier project, cell-based, Sendai virus stimulus, luciferase, 10K MLSCN set (AID 602276); settings: HEK293 RL24 IRF3 luciferase reporter, at 10 µM, stronger effect = higher value;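 also: firefly luciferase from ISG56 promoter only with Renilla not read in this screen; 0% = Sendai virus plus DMSO and 100% = medium plus DMSO without virus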
[8] = inhibitors of poly I:C-induced TLR3 signaling, primary screen, cell-based, poly I:C stimulus, luciferase, 10K MLSCN set (AID 602277;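 active = inhibition of the reporter signal at or above 50%; inactive = inhibition below 50%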); settings: HEK293-TLR3 RL24 IRF3 luciferase reporter, at 10 µM, stronger effect = higher value

Structure (SMILES) | cell count [1] | inhibition [1] | inhibition of aggregation [2] | nuclei count [2] | inhibition [3] | nuclei count [3] | fluorescence slope [4] | NADPH fluorescence slope [5] | slope [6] | inhibition [7] | inhibition [8]
COC(=O)c1c(O)ccc(Oc2ccccc2)c1C(=O)OC | 667 | -5.3% (inactive) | 28.9% (inactive) | 71.8% | -17.9% (inactive) | 107% | -0.257 (inactive) | -2.9e-06 (inactive) | 0.0066 (inactive) | 15.3% (inactive) | 21.8% (inactive)
CCCCN(C)CCCNC(=O)CC1Oc2ccccc2NC1=O (stereo not drawn) | 585 | -2.7% (inactive) | 18.9% (inactive) | 104% | -11.7% (inactive) | 131% | -0.493 (inactive) | 1.6e-05 (inactive) | 0.00638 (inactive) | 13.8% (inactive) | 36.6% (inactive)
CCCCCn1c(CN2CCN(C(=O)c3ccco3)CC2)nc2c1c(=O)n(C)c(=O)n2C | 726 | -14.6% (inactive) | -17.8% (inactive) | 103% | -13.1% (inactive) | 113% | -0.57 (inactive) | -5.2e-05 (inactive) | 0.00727 (inactive) | 1.47% (inactive) | 11.3% (inactive)
COc1ccc(CNC(=O)c2cc3c(=O)n4ccccc4nc3n(Cc3ccco3)c2=N)cc1 | 666 | -7.8% (inactive) | -28.6% (inactive) | 127% | -30.5% (inactive) | 113% | -0.597 (inactive) | -6e-07 (inactive) | 0.0063 (inactive) | 14.5% (inactive) | 20.4% (inactive)
Cc1ccnc(SCCn2c(N3CCN(Cc4ccccc4)CC3)nc3c2c(=O)[nH]c(=O)n3C)n1 | 665 | -22.3% (inactive) | 0.8% (inactive) | 120% | -36.7% (inactive) | 96.2% | -0.542 (inactive) | -3.1e-05 (inactive) | 0.00641 (inactive) | -0.348% (inactive) | 0.626% (inactive)
CCCOc1ccc(N2CC(C(=O)Nc3ccc4c(c3)OCO4)CC2=O)cc1 (stereo not drawn) | 520 | -5% (inactive) | 14.9% (inactive) | 81% | -12.8% (inactive) | 81.9% | -0.444 (inactive) | -2.5e-06 (inactive) | 0.00561 (inactive) | 3.94% (inactive) | 6.03% (inactive)
O=C(COc1ccc(=O)n(-c2ccccc2)n1)Nc1ccccc1 | 600 | 8% (inactive) | -6.4% (inactive) | 114% | 23.8% (inactive) | 119% | -0.471 (inactive) | 7.6e-06 (inactive) | 0.00619 (inactive) | 9.72% (inactive) | 23.6% (inactive)
COC(=O)c1c(N)sc(C(=O)N2CCOCC2)c1C | 261 | -5.1% (inactive) | 3% (inactive) | 82.3% | 60.2% (inactive) | 32.3% | -0.439 (inactive) | -5.8e-06 (inactive) | 0.00581 (inactive) | -4.15% (inactive) | -5.07% (inactive)
CCOc1ccc(C(=O)N2CCN(C(=O)c3ccco3)CC2)cc1OCC | 558 | -2.7% (inactive) | -6.8% (inactive) | 111% | 28.1% (inactive) | 93.4% | -0.367 (inactive) | 4.3e-05 (inactive) | 0.00675 (inactive) | 12% (inactive) | 21.2% (inactive)
O=C(CN1C(=O)CCSc2ccccc21)Nc1ccccc1 | 854 | -4.1% (inactive) | -19.8% (inactive) | 105% | -140% (inactive) | 113% | -0.447 (inactive) | -0.000395 (inactive) | 0.00731 (inactive) | -3.3% (inactive) | 7.46% (inactive)
O=C(Nc1nnc(-c2ccc(Cl)cc2)o1)C1CCCCC1 | 673 | 1.8% (inactive) | 18.6% (inactive) | 96.8% | -21.5% (inactive) | 115% | -0.443 (inactive) | -6.8e-05 (inactive) | 0.00624 (inactive) | 6.6% (inactive) | 3.98% (inactive)
O=C(CCS(=O)(=O)c1cccc2nsnc12)NCc1ccccc1 | 718 | 3.1% (inactive) | -14.8% (inactive) | 93.6% | -24.5% (inactive) | 114% | -0.567 (inactive) | 3.6e-05 (inactive) | 0.00505 (inactive) | -2.94% (inactive) | 5.74% (inactive)
CCOC(=O)N1CCC(NC(=O)CN2C(=O)CCSc3ccccc32)CC1 | 807 | -8.5% (inactive) | 5.8% (inactive) | 101% | -78% (inactive) | 108% | -0.515 (inactive) | -3.1e-05 (inactive) | 0.00644 (inactive) | 4.21% (inactive) | 1.38% (inactive)
O=S(=O)(Nc1nc2ccccc2nc1NCc1ccco1)c1ccc(Cl)cc1 | 481 | 0.9% (inactive) | 4.8% (inactive) | 101% | 8.2% (inactive) | 129% | -0.448 (inactive) | -6.1e-05 (inactive) | 0.00347 (inactive) | 19.4% (inactive) | 18.7% (inactive)
Cn1c(=O)c2c(ncn2CC(=O)OCC(=O)NC2CCCc3ccccc32)n(C)c1=O (stereo not drawn) | 392 | 2.7% (inactive) | 23.7% (inactive) | 64.6% | -85.1% (inactive) | 112% | -0.616 (inactive) | 2.2e-06 (inactive) | 0.00842 (inactive) | 2.45% (inactive) | 22.5% (inactive)
Cc1ccc(-c2cc(C(=O)O)n[nH]2)o1 | 358 | 1% (inactive) | 3.3% (inactive) | 101% | -1.4% (inactive) | 97.7% | -0.612 (inactive) | 4.6e-05 (inactive) | 0.00603 (inactive) | 9.01% (inactive) | 14.9% (inactive)
COC(=O)CSc1cc(C)nc(NC(C)=O)n1 | 703 | 11% (inactive) | -16.4% (inactive) | 98.3% | -5.3% (inactive) | 110% | -0.586 (inactive) | -4.5e-05 (inactive) | 0.0055 (inactive) | 6.12% (inactive) | 17.7% (inactive)
COCC(=O)N(c1ccc(C(C)C)cc1)C1C=CS(=O)(=O)C1 (stereo not drawn) | 691 | -23.8% (inactive) | 20.8% (inactive) | 129% | -55.5% (inactive) | 103% | -0.314 (inactive) | -7.6e-06 (inactive) | 0.00672 (inactive) | 7.64% (inactive) | 28.1% (inactive)
CCOC(=O)C(C)Sc1nnc(Cc2cc(=O)[nH]c(=O)[nH]2)n1-c1ccc(Cl)cc1 (stereo not drawn) | 817 | -6.8% (inactive) | 4.6% (inactive) | 107% | -37.1% (inactive) | 99.1% | -0.615 (inactive) | 5.1e-06 (inactive) | 0.00534 (inactive) | 15.5% (inactive) | 12% (inactive)
CCN(CC)S(=O)(=O)N1CCC(C(=O)NC2CCCc3ccccc32)CC1 (stereo not drawn) | 690 | 5.7% (inactive) | -6.5% (inactive) | 95% | -8.8% (inactive) | 116% | -0.49 (inactive) | 8.8e-05 (inactive) | 0.00498 (inactive) | -11.5% (inactive) | -8.15% (inactive)
O=C(NCC1CCCO1)c1ccc(C(=O)NCC2CCCO2)cc1 (stereo not drawn) | 331 | 1.9% (inactive) | -3.7% (inactive) | 101% | 52.3% (inactive) | 94.3% | -0.332 (inactive) | -3.2e-05 (inactive) | 0.00518 (inactive) | 1.79% (inactive) | 4.03% (inactive)
C=CCOC(=O)C1=C(C)OC(N)=C(C#N)C1c1ccc2c(c1)OCO2 (stereo not drawn) | 229 | 13.4% (inactive) | -3% (inactive) | 90.4% | 9.6% (inactive) | 136% | -0.602 (inactive) | -3.1e-05 (inactive) | 0.00567 (inactive) | -2.6% (inactive) | 7.38% (inactive)
O=S1(=O)CC(N2CCOCC2)c2ccccc21 (stereo not drawn) | 644 | -0.2% (inactive) | 8.1% (inactive) | 95.1% | -26.3% (inactive) | 112% | -0.52 (inactive) | -1.6e-05 (inactive) | 0.00437 (inactive) | 7.8% (inactive) | 12.8% (inactive)
CCOC(=O)CN1CC23C=CC(O2)C(C(=O)Nc2ccc(OCC)cc2)C3C1=O (stereo not drawn) | 615 | 0.7% (inactive) | -10.5% (inactive) | 112% | -5.7% (inactive) | 106% | -0.517 (inactive) | -1.3e-05 (inactive) | 0.00673 (inactive) | 7.04% (inactive) | 15.5% (inactive)
CCCc1cc(-n2ccnc2)n2c(nc3ccccc32)c1C#N | 571 | 8.7% (inactive) | -11.1% (inactive) | 98.8% | 30.6% (inactive) | 99.8% | -0.51 (inactive) | 1.6e-06 (inactive) | 0.00652 (inactive) | 16.6% (inactive) | 47.3% (inactive)
COCCNC(=O)CN1CCN(C(c2ccccc2)c2ccccc2)CC1 | 240 | -6.6% (inactive) | 18.2% (inactive) | 77.7% | -7.5% (inactive) | 86.9% | -0.556 (inactive) | -4.9e-05 (inactive) | 0.00771 (inactive) | -12.4% (inactive) | -6.81% (inactive)
O=C(c1cccs1)N1CCN=C1SCc1ccccc1 | 435 | 3.1% (inactive) | 6.2% (inactive) | 106% | -33.5% (inactive) | 111% | -0.445 (inactive) | -9.7e-05 (inactive) | 0.00597 (inactive) | 2.79% (inactive) | -0.0227% (inactive)
CCn1c2ccccc2c2cc(Nc3cc(C)nc4ncnn34)ccc21 | 513 | 8.5% (inactive) | 7.5% (inactive) | 3% | -104% (inactive) | 65.1% | -0.527 (inactive) | 7.4e-07 (inactive) | 0.00558 (inactive) | 68.5% (active) | 87.2% (active)
